Measurements reported in PubChem BioAssay (NCI).
This is part of a sample that, as a whole, favours compounds with a hit. Of some 79,000 tested, about 15% had one in any assay. Calls of active or inactive are those of the source. Rule as the data show it: active = growth inhibition above about 70%; inactive = the rest.

experiment: NCI Yeast Anticancer Drug Screen. Data for the sgs1 mgt1 strain (AID 161);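 also: 0% = growth of cultures given vehicle only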; conditions: S. cerevisiae sgs1 mgt1 strain, at 50.0 µM, hits give high values
Summary of the method: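 Mutant yeast exposed to compound; growth scored against vehicle-only wells.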

| Compound | growth inhibition |
| --- | --- |
| CC1(C)Oc2ccc3c(=O)cc(-c4ccc(F)cc4)oc3c2C1C(=O)O (stereo unspecified) | -12.2% (inactive) |
| COc1ccc2nc(N/N=C/c3ccc(C)s3)cc(C)c2c1 | 15.6% (inactive) |
| CC1CC(C(=O)OC2OC(COC3OC(CO)C(OC4OC(C)C(O)C(O)C4O)C(O)C3O)C(O)C(O)C2O)C2CCC3(C)C(=CCC4(C)C3CCC3C(C)(CO)C(O)C(O)CC34C)C2C1C (stereo unspecified) | 72.8% (active) |
| Cn1cnc2c(=O)[nH]c(=O)[nH]c21 | -43.4% (inactive) |
| Cc1ccc2c(sc(-c3ccc4c(c3)sc(-c3ccc5c(c3)sc(-c3ccc(N(C)C)cc3)[n+]5C)[n+]4C)[n+]2C)c1S(=O)(=O)O (tested in a mixture with another compound) | 46.4% (inactive) |
| O=C(O)c1cc(C(=O)O)cc([N+](=O)[O-])c1 | 4.75% (inactive) |
| NC(=O)CC1OC(=O)Cc2cc3c(c(O)c21)C(=O)c1c(O)cccc1C3=O (stereo unspecified) | 22.4% (inactive) |
| CC(C)=CC(O)C/C(C)=C/CC/C(C)=C/CCC1(C)C(CCCO)/C(=C(/C)C=O)CCC1(C)O (stereo unspecified) | 10.2% (inactive) |
| CNC(=S)c1nnsc1N | 21.6% (inactive) |
| COc1ccc(-c2nc3ccccc3c(=S)n2OC(C)=O)cc1 | 82.1% (active) |
| Cn1c2c(c3ccccc3c1=O)C(=O)c1ccccc1-2 | 9.3% (inactive) |
| C=C1C(=O)O[C@@H]2C[C@@]3(C)CC(=O)C=C(C)[C@@H]3C[C@H]12 | -7.2% (inactive) |
| O=C(/C=C/c1ccccc1)Nc1ccccc1 | 6.35% (inactive) |
| CC(C)=CCc1cc(C2COc3cc4c(c(O)c3C2=O)C=CC(C)(C)O4)c(O)cc1O (stereo unspecified) | 92% (active) |
| N#CC(=S)Nc1ccc(F)cc1 | 30.7% (inactive) |

experiment: NCI Yeast Anticancer Drug Screen. Data for the cln2 rad14 strain (AID 165);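 also: 0% = growth equal to vehicle treated cultures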; conditions: S. cerevisiae cln2 rad14 strain, at 50.0 µM, hits give high values
Summary of the method: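 Test compounds were added to cln2 rad14 yeast cultures; inhibition of growth was then determined by comparison with vehicle treatment.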

| Compound | growth inhibition |
| --- | --- |
| CC1(C)Oc2ccc3c(=O)cc(-c4ccc(F)cc4)oc3c2C1C(=O)O (stereo unspecified) | -9.1% (inactive) |
| COc1ccc2nc(N/N=C/c3ccc(C)s3)cc(C)c2c1 | 24.4% (inactive) |
| CC1CC(C(=O)OC2OC(COC3OC(CO)C(OC4OC(C)C(O)C(O)C4O)C(O)C3O)C(O)C(O)C2O)C2CCC3(C)C(=CCC4(C)C3CCC3C(C)(CO)C(O)C(O)CC34C)C2C1C (stereo unspecified) | 26.8% (inactive) |
| Cc1ccc2c(sc(-c3ccc4c(c3)sc(-c3ccc5c(c3)sc(-c3ccc(N(C)C)cc3)[n+]5C)[n+]4C)[n+]2C)c1S(=O)(=O)O (tested in a mixture with another compound) | 40.1% (inactive) |
| O=C(O)c1cc(C(=O)O)cc([N+](=O)[O-])c1 | 0.25% (inactive) |
| NC(=O)CC1OC(=O)Cc2cc3c(c(O)c21)C(=O)c1c(O)cccc1C3=O (stereo unspecified) | 27.7% (inactive) |
| CC(C)=CC(O)C/C(C)=C/CC/C(C)=C/CCC1(C)C(CCCO)/C(=C(/C)C=O)CCC1(C)O (stereo unspecified) | 16.9% (inactive) |
| CNC(=S)c1nnsc1N | -2.45% (inactive) |
| COc1ccc(-c2nc3ccccc3c(=S)n2OC(C)=O)cc1 | 27.2% (inactive) |
| Cn1c2c(c3ccccc3c1=O)C(=O)c1ccccc1-2 | 26.1% (inactive) |
| C=C1C(=O)O[C@@H]2C[C@@]3(C)CC(=O)C=C(C)[C@@H]3C[C@H]12 | 24.7% (inactive) |
| CC(C)=CCc1cc(C2COc3cc4c(c(O)c3C2=O)C=CC(C)(C)O4)c(O)cc1O (stereo unspecified) | 90.9% (active) |
| N#CC(=S)Nc1ccc(F)cc1 | -17.8% (inactive) |

experiment: NCI Yeast Anticancer Drug Screen. Data for the bub3 strain (AID 167); conditions: S. cerevisiae bub3 mutant strain, at 50.0 µM, hits give high values
Summary of the method: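 Whole-cell yeast assay. The mutant strain was incubated with compounds, and growth inhibition was determined by comparison with vehicle-treated cells.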

| Compound | growth inhibition |
| --- | --- |
| CC1(C)Oc2ccc3c(=O)cc(-c4ccc(F)cc4)oc3c2C1C(=O)O (stereo unspecified) | 8.1% (inactive) |
| COc1ccc2nc(N/N=C/c3ccc(C)s3)cc(C)c2c1 | 0.7% (inactive) |
| CC1CC(C(=O)OC2OC(COC3OC(CO)C(OC4OC(C)C(O)C(O)C4O)C(O)C3O)C(O)C(O)C2O)C2CCC3(C)C(=CCC4(C)C3CCC3C(C)(CO)C(O)C(O)CC34C)C2C1C (stereo unspecified) | 77.8% (active) |
| Cn1cnc2c(=O)[nH]c(=O)[nH]c21 | -34.8% (inactive) |
| Cc1ccc2c(sc(-c3ccc4c(c3)sc(-c3ccc5c(c3)sc(-c3ccc(N(C)C)cc3)[n+]5C)[n+]4C)[n+]2C)c1S(=O)(=O)O (tested in a mixture with another compound) | 35% (inactive) |
| O=C(O)c1cc(C(=O)O)cc([N+](=O)[O-])c1 | 8.3% (inactive) |
| NC(=O)CC1OC(=O)Cc2cc3c(c(O)c21)C(=O)c1c(O)cccc1C3=O (stereo unspecified) | 16.5% (inactive) |
| CC(C)=CC(O)C/C(C)=C/CC/C(C)=C/CCC1(C)C(CCCO)/C(=C(/C)C=O)CCC1(C)O (stereo unspecified) | 4.6% (inactive) |
| CNC(=S)c1nnsc1N | 6.3% (inactive) |
| COc1ccc(-c2nc3ccccc3c(=S)n2OC(C)=O)cc1 | 90.2% (active) |
| Cn1c2c(c3ccccc3c1=O)C(=O)c1ccccc1-2 | 7.7% (inactive) |
| O=C(/C=C/c1ccccc1)Nc1ccccc1 | 7.05% (inactive) |
| N#CC(=S)Nc1ccc(F)cc1 | 10.9% (inactive) |
